CHX counter: counter-screen for Shiga toxin inhibitors: cycloheximide protein synthesis inhibition. AID 2314. cell reporter, cycloheximide protein synthesis inhibition counterscreen. max response, %. hit rate 12% among 300,000; in the data active means max response mostly above about 13%, no sharp cut-off; inactive means mostly below about 14%; further: read at 38.3 µM for the half of the compounds with a filed dose; 0% is about no effect
Pf growth 48h: P. falciparum growth inhibition at 48 hours (one generation); P. falciparum luciferase growth in erythrocytes, 48 h; Potency, µM (highest dose often 28.7 µM), for the others: at the top dose activity change, negative = inhibition, usual class: inhibitors; hit rate 5.9% among 310,000; further: potency means the concentration at half of the fitted maximal effect; on the % scale 0 is the no-effect control and ±100 the full control effect
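Parasite viability was followed by luminescence of a genomically integrated firefly luciferase. Cultures held 0.1% parasitemia at 2% hematocrit (final), incubated under 5% CO2 at 37 C.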
Shiga inhibitor: inhibitors of Shiga toxin in Vero cells | Vero cells, Shiga toxin protein synthesis inhibition reporter | inhibition, % at 38.7 µM | hit rate 9.2% among 290,000 | AID 2315; in the data active means inhibition mostly above about 28%, no sharp cut-off; inactive means mostly below about 43%; further: 0% is about no effect
Pf growth 96h: P. falciparum growth inhibition at 96 hours; P. falciparum luciferase reporter growth, 96 h; Potency, µM (titrated, usually from 28.7 µM), for inactives: at the highest dose activity change, negative = inhibition, actives largely listed as inhibitors; hit rate 6.9% among 320,000; further: potency means the concentration at half of the fitted maximal effect; on the % scale 0 is the no-effect control and ±100 the full control effect
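Readout is luminescence from an integrated firefly luciferase in P. falciparum. Red cells, 2% hematocrit and 0.05% parasitemia final, were cultured with compound through two parasite generations (96 hours) at 37 C, 5% CO2.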
LmPK inhibitor: LmPK (Leishmania mexicana) enzyme inhibition | Q27686 | purified LmPK, Kinase-Glo ATP luminescence, 1 h | Potency, µM (series often up to 57.5 µM), for inactives: at the top dose activity change, negative = inhibition, usual class: inhibitors | hit rate 0.37% among 290,000 | AID 1721; further: potency means the concentration at half of the fitted maximal effect; on the % scale 0 is the no-effect control and ±100 the full control effect
Target sequence (Q27686 whole entry, looked up): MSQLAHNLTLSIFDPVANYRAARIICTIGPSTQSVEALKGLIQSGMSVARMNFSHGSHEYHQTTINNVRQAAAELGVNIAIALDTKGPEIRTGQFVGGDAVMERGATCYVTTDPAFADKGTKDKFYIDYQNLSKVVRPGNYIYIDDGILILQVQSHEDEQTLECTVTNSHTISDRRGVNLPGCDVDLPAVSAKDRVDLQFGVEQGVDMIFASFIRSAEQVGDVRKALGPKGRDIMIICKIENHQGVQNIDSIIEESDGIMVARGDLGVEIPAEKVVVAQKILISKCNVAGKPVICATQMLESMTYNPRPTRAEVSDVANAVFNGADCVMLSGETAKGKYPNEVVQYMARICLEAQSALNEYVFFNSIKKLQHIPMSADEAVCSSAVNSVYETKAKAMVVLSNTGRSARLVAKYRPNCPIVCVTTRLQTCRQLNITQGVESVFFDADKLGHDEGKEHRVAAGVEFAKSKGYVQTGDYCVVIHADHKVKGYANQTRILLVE
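Purified LmPK (0.1 nM) with 0.5 mM PEP and 0.1 mM ADP in imidazole buffer pH 7.2 with MgCl2/KCl, 1 h at room temperature. ATP formed was read by luciferase luminescence and normalized to no-enzyme and uninhibited controls.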
Numbers without * were called inactive; [ ] = remark or other dose. Most compounds without a hit are left out; they make up all but 22% or so of the library. Unless noted, the call rests on the fitted dose curve; in most records, active means well fitted inhibition curve with a large enough effect; inconclusive means small, poorly fitted or top-dose-only effect, or another doubt; inactive means no such curve, though single readings can be large or run the other way.

Screening O=C(N/N=C/C(Cl)=C/c1ccccc1)c1cnccn1 returned CHX counter 27, Pf growth 48h inconclusive, Shiga inhibitor 57*, Pf growth 96h inconclusive and LmPK inhibitor -8%.
O=C(CNC(=O)c1cccs1)N/N=C/c1ccc(O)cc1O was read as CHX counter -2, Pf growth 48h -10%, Shiga inhibitor 1, Pf growth 96h inconclusive and LmPK inhibitor 0%.
CC1CCC/C(=C\Nc2ccc(C(=O)O)c(O)c2)C1=O (stereo not drawn) was read as CHX counter 38*, Pf growth 48h 98%, Shiga inhibitor 82*, Pf growth 96h 100% and LmPK inhibitor -11%.
`Cc1ccc(S(=O)(=O)NC(=O)NCc2ccccc2)cc1` gave CHX counter -3, Shiga inhibitor -4 and LmPK inhibitor 6%.
For Cc1ccnc(OC(C(=O)O)C(OCc2ccccc2)(c2ccc(F)cc2)c2ccc(F)cc2)n1 (stereo not drawn) the results were CHX counter 0, Pf growth 48h 2%, Shiga inhibitor -9, Pf growth 96h 5% and LmPK inhibitor -1%.
Screening CCN1CC2=C(OC(N)=C(C#N)C2c2ccccc2)/C(=C\c2ccccc2)C1 (stereo not drawn) returned CHX counter 4, Pf growth 48h 10µM*, Shiga inhibitor -8 and LmPK inhibitor -1%.
`Nc1ccc(O)cc1C(=O)OCC(=O)C12CC3CC(CC(C3)C1)C2` gave CHX counter 20, Pf growth 48h inconclusive, Shiga inhibitor 42, Pf growth 96h -11% and LmPK inhibitor 1%.
Oc1ccc(Nc2nc(-c3ccccc3F)nc3ccccc23)cc1 was read as CHX counter -1, Pf growth 48h -20%, Shiga inhibitor -4, Pf growth 96h -5% and LmPK inhibitor 1%.
O=C(/C=C/Sc1ccccc1)c1ccc(Cl)cc1 was read as CHX counter 68*, Shiga inhibitor 116*, Pf growth 96h inconclusive and LmPK inhibitor -9%.
Screening COc1ccc(S(=O)Cc2ccc(C(=O)N3CCN(c4cccc(C)c4C)CC3)o2)cc1 (stereo not drawn) returned CHX counter -4, Pf growth 48h 8%, Shiga inhibitor 5, Pf growth 96h inconclusive and LmPK inhibitor -2%.
Cc1cccc(/C=C\c2nc3ccccc3c(=O)[nH]2)c1 was read as CHX counter 70*, Pf growth 48h 39%, Shiga inhibitor 93*, Pf growth 96h -41% and LmPK inhibitor -27%.
For Cc1ccc(-c2cc(C(=O)NCc3ccccn3)c3ccccc3n2)cc1C the results were CHX counter 31*, Pf growth 48h 8.3µM*, Shiga inhibitor 66*, Pf growth 96h -8% and LmPK inhibitor -2%.
COc1ccc(-c2csc(NC(=S)NC(=O)/C=C/c3ccco3)n2)cc1OC was read as CHX counter -1, Pf growth 48h 4%, Shiga inhibitor -7, Pf growth 96h 32% and LmPK inhibitor 0%.
For C=CCOC(=O)C1=C(C)NC(SCC(=O)Nc2nccs2)=C(C#N)C1c1ccc(Cl)cc1 (stereo not drawn) the results were CHX counter 1, Pf growth 48h 2.1µM*, Shiga inhibitor 33, Pf growth 96h 2.1µM* and LmPK inhibitor -1%.
COc1ccc(CCNC(=O)CS(=O)Cc2nc(-c3cccs3)oc2C)cc1OC (stereo not drawn) was read as CHX counter 2, Pf growth 48h inconclusive, Shiga inhibitor -17, Pf growth 96h 8.3µM* and LmPK inhibitor 4%.
For COc1cccc(/C=N/NC(=O)c2cccc(N3CCCC3=O)c2)c1 the results were CHX counter 33*, Pf growth 48h 65%, Shiga inhibitor 107*, Pf growth 96h inconclusive and LmPK inhibitor -9%.
For CCC(=O)Nc1ccc2c(c1)ncn2-c1ccccc1C the results were CHX counter -3, Pf growth 48h -28%, Shiga inhibitor 14, Pf growth 96h inactive and LmPK inhibitor 1%.
For C#CCOCCOCCOCCNc1nc(N2CCN(C(=O)[C@H]([C@@H](C)CC)n3cc([C@@H](N)CC(C)C)nn3)CC2)nc(N2CCN(C(=O)[C@H](Cc3cc4ccccc4[nH]3)n3cc([C@@H](N)CC(C)C)nn3)CC2)n1 the results were CHX counter -1, Pf growth 48h 10µM*, Shiga inhibitor 14, Pf growth 96h 3.3µM* and LmPK inhibitor -2%.
Screening O=S(=O)(Nc1ccccc1O)c1ccc(Cl)nc1 returned CHX counter 1, Pf growth 48h 6%, Shiga inhibitor 28, Pf growth 96h 19% and LmPK inhibitor -6%.
`CC1=C(C(=O)OC(C)C)C(c2ccc(C)o2)C(C(=O)OC(C)C)=C(C)N1` gave CHX counter 1, Pf growth 48h 10µM*, Shiga inhibitor 6, Pf growth 96h inconclusive and LmPK inhibitor 0%.
Screening Cc1ccc(NC(=O)N2CCC(NC(=O)c3ccco3)CC2)cc1 returned CHX counter 5, Pf growth 48h 8%, Shiga inhibitor -3, Pf growth 96h -20% and LmPK inhibitor -3%.
Screening Fc1ccc(-n2c(-c3cccs3)nc3nc4ccccc4nc32)cc1 returned CHX counter -5, Pf growth 48h -9%, Shiga inhibitor 2, Pf growth 96h inconclusive and LmPK inhibitor -3%.
Screening CCCCCc1ccc(C(=O)CCC(=O)OCC(=O)N(CC)c2c(N)n(Cc3ccccc3)c(=O)[nH]c2=O)cc1 returned Pf growth 48h 7% and Pf growth 96h 46%.
For O=C(O)c1ccc(/C=C2\SC(=S)N(NC(=O)c3ccccc3)C2=O)cc1 the results were CHX counter -2, Pf growth 48h 20%, Shiga inhibitor -4, Pf growth 96h inconclusive and LmPK inhibitor 1%.
`COc1ccc(C(=O)Nc2ccc(NC(=O)C3CC3)nc2)cc1` gave CHX counter -6, Pf growth 48h 9%, Shiga inhibitor -8, Pf growth 96h 10µM* and LmPK inhibitor -16%.
Screening Nc1nc(-c2c[nH]c3ccccc23)cs1 returned CHX counter 17, Pf growth 48h inconclusive, Shiga inhibitor 44 and LmPK inhibitor 9%.
O=C(NC(=S)Nc1ccc(S(=O)(=O)N2CCCCC2)cc1)c1ccc(Cl)cc1 was read as CHX counter 0, Shiga inhibitor 28, Pf growth 96h -31% and LmPK inhibitor -3%.
For O=C(NCCN1CCCCC1)Nc1cccc(Cl)c1Cl the results were CHX counter -1, Pf growth 48h 31%, Shiga inhibitor -12, Pf growth 96h 13µM* and LmPK inhibitor 0%.
CC(C)CNC(=O)C(=O)Nc1ccc2c(c1)N(S(=O)(=O)c1cccs1)CCC2 was read as Pf growth 48h inconclusive and Pf growth 96h 10µM*.
`CCC(=O)Nc1ccc(NC(=O)CSc2nnnn2C2CCCC2)cc1C` gave CHX counter 3, Pf growth 48h 4%, Shiga inhibitor -7, Pf growth 96h inconclusive and LmPK inhibitor -3%.
For CCn1c(COc2ccc(C)cc2)nnc1SCC(=O)Nc1ccc2c(c1)OCCO2 the results were CHX counter 11, Pf growth 48h 7%, Shiga inhibitor 4, Pf growth 96h -19% and LmPK inhibitor 3%.
